Results filed as inconclusive are left out. Calls of active or inactive are those of the source. Unless noted, the call rests on the fitted dose curve.
Tests used:
[1] = Nuclear factor erythroid 2-related factor 2/antioxidant responsive element (Nrf2/ARE) small molecule agonists: qHTS cell viability counter screen in human keratinocytes (AID 1919968; active means well fitted curve in the direction sought with a large enough effect in the repeat runs; an effect the other way counts as inactive or inconclusive; further: nearly all actives have a fitted effect of over 55% in size)
Outline: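 Seed 1,500 KeratinoSens cells per well, then incubate 5 h at 37 C/5% CO2. Add compounds in DMSO and incubate 23 h. Add CellTiter-Fluor, wait 1 h and read fluorescence.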

[2] = Nuclear factor erythroid 2-related factor 2/antioxidant responsive element (Nrf2/ARE) small molecule agonists: luciferase reporter gene qHTS assay in human keratinocytes (AID 1919969); further: nearly all actives have a fitted effect of over 35% in size
[3] = target: Gonadotropin-releasing hormone receptor (Homo sapiens) (UniProt P30968); test: Human gonadotropin-releasing hormone receptor (GnRHR) small molecule agonists, calcium flux assay in GnRHR-HEK293 cells (AID 1920063); further: nearly all actives have a fitted effect of over 35% in size
Chain of Gonadotropin-releasing hormone receptor (Homo sapiens) (P30968 whole entry, looked up): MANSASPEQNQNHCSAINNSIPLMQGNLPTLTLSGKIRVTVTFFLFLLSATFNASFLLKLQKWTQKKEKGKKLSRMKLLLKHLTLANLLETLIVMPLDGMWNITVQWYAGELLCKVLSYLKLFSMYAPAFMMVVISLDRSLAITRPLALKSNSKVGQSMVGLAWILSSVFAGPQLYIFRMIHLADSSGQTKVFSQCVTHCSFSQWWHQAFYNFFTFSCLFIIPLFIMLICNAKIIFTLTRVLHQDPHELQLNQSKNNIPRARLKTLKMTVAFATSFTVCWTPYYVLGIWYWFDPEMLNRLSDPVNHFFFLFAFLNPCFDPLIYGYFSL
Outline: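 Cells: HEK293 stably expressing human GnRHR. Steps: overnight (18 h) culture, 1 h calcium dye loading at 37 C, compound addition, kinetic fluorescence read at 480/540 nm. Each compound tested at 15 concentrations in triplicate.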

[4] = target: KiSS-1 receptor (Homo sapiens) (UniProt Q969F8); test: Human kisspeptin (KISS1R) small molecule agonists, calcium flux assay in KISS1R-HEK293 cells (AID 1920064; active means well fitted curve in the direction sought with a large enough effect in the repeat runs; an effect the other way counts as inactive or inconclusive)
Chain of KiSS-1 receptor (Homo sapiens) (Q969F8 whole entry, looked up): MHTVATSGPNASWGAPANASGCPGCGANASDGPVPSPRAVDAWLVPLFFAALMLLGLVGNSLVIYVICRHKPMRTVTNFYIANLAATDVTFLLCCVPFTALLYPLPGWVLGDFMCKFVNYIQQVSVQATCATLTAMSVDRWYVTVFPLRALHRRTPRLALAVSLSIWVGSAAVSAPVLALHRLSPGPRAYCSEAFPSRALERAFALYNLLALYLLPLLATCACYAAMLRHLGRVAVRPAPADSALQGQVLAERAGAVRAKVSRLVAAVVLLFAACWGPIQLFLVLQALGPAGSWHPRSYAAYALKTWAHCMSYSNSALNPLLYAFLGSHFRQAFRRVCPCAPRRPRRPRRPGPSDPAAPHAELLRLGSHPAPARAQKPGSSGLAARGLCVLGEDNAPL
Outline: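 Cells plated and incubated 18 h; dye added, 1 h at 37 C; compounds in DMSO pinned in; signal read at 480/540 nm every second for 3 min. Each compound tested at 15 concentrations in triplicate.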

[5] = G protein-coupled receptor (GPCR) small molecule agonists, calcium flux assay: HEK293 wild type cell line counter screen (AID 1920065)
Outline: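 Counter-screen of the Tox21 10K library for non-specific calcium release: dye-loaded cells received compounds in DMSO and were monitored by kinetic fluorescence (480/540 nm, 3 min). Fifteen concentrations, run in triplicate.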

[6] = p53 small molecule agonists, cell-based qHTS assay with human liver microsomes (AID 1963577)
Outline: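 p53RE-bla reporter cells were pre-incubated 5 h at 37 C, then treated with compounds plus human liver microsomes (0.5 mg/mL final) and NADPH (0.5 mg/mL final) for 16 h at 37 C. Beta-lactamase activity was read by LiveBLAzer fluorescence after 2 h at room temperature.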

[7] = p53 small molecule agonists, cell-based qHTS assay with rat liver microsomes (AID 1963578)
Outline: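 p53RE-bla cells were exposed to compounds together with rat liver microsomes (0.5 mg/mL final) and NADPH (0.5 mg/mL final) for 16 h at 37 C, then read by LiveBLAzer beta-lactamase fluorescence after 2 h at room temperature.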

[8] = p53 small molecule agonists, cell-based qHTS assay with human liver microsomes: qHTS cell viability counter screen (AID 1963579); further: nearly all actives have a fitted effect of over 45% in size
Outline: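 p53RE-bla cells (4,000/well) were pre-incubated 5 h at 37 C, then given compounds in DMSO plus human liver microsomes (0.5 mg/mL final) and NADPH (0.5 mg/mL final) for 16 h at 37 C. Viability was read by CellTiter-Glo luminescence.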

[9] = p53 small molecule agonists, cell-based qHTS assay with rat liver microsomes: qHTS cell viability counter screen (AID 1963580); further: nearly all actives have a fitted effect of over 45% in size
Outline: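 HCT-116 p53RE-bla, 4,000 cells/well, 5 h pre-incubation; cpd + rat liver microsomes 0.5 mg/mL + NADPH 0.5 mg/mL (final); 16 h, 37 C; CellTiter-Glo, 30 min RT; luminescence.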

[10] = p53 small molecule agonists, cell-based qHTS assay: qHTS cell viability counter screen (AID 1963581); further: nearly all actives have a fitted effect of over 45% in size
Outline: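 Cells: HCT-116 with p53 response element-driven beta-lactamase. Treatment: 16 h, 37 C, compounds in DMSO. Read: CellTiter-Glo luminescence after 30 min RT.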

[11] = p53 small molecule agonists, cell-based qHTS assay (AID 1963582; active means well fitted activation curve with a large enough effect in the signal ratio in the repeat runs, not every such curve was filed as active; the % refers to the signal ratio)
Outline: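 Quantitative HTS in p53RE-bla cells: after a 5 h settling period, compounds delivered in DMSO were left on cells for 16 h at 37 C, and reporter induction was measured as fluorescence following 2 h substrate loading.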

[12] = target: 5-hydroxytryptamine receptor 2A (Homo sapiens) (UniProt P28223); test: 5-hydroxytryptamine receptor 2A (HTR2A) small molecule antagonists, cell-based qHTS assay (AID 1963586); further: nearly all actives have a fitted effect of over 45% in size
Chain of 5-hydroxytryptamine receptor 2A (Homo sapiens) (P28223 whole entry, looked up): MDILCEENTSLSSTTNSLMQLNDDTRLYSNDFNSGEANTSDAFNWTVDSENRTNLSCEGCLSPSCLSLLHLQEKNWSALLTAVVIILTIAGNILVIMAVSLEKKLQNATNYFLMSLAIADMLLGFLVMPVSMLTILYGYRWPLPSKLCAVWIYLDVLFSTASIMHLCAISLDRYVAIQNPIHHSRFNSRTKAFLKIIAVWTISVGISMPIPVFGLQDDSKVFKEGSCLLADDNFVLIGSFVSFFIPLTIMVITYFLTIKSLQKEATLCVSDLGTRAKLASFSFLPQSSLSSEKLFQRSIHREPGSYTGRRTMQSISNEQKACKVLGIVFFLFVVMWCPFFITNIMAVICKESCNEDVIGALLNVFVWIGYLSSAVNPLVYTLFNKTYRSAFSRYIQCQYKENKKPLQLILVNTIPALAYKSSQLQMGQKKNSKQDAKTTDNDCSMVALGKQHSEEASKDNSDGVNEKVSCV
Outline: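 Antagonist-mode intracellular calcium assay: DOI (4 nM) added after 5 min compound pre-incubation at room temperature to dye-loaded HTR2A-CHO cells. Fluorescence followed for 3 min, sampled every second.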

[13] = target: 5-hydroxytryptamine receptor 2A (Homo sapiens) (UniProt P28223); test: 5-hydroxytryptamine receptor 2A (HTR2A) small molecule agonists, cell-based qHTS assay (AID 1963587); further: nearly all actives have a fitted effect of over 30% in size
Outline: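 Kinetic calcium-flux fluorescence (2 min, 1 sec intervals) after compound addition in agonist mode. HTR2A-CHO cells were cultured 18 h, then dye-loaded 1 h at 37 C.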

[14] = target: Muscarinic acetylcholine receptor M1 (Homo sapiens) (UniProt P11229); test: Cholinergic receptor muscarinic 1 (CHRM1) small molecule antagonists, cell-based qHTS assay (AID 1963588); further: nearly all actives have a fitted effect of over 40% in size
Chain of Muscarinic acetylcholine receptor M1 (Homo sapiens) (P11229 whole entry, looked up): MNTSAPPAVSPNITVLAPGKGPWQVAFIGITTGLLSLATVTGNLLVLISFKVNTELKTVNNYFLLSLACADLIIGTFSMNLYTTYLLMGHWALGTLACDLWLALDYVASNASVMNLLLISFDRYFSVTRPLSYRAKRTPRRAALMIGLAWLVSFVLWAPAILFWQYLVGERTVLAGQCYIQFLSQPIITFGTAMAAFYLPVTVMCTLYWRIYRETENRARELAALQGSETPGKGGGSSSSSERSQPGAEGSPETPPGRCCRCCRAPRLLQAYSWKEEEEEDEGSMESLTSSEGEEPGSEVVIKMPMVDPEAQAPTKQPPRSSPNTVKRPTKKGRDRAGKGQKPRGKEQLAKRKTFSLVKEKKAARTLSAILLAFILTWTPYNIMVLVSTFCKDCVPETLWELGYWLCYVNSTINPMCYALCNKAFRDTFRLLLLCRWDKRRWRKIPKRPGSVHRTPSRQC
Outline: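 CHRM1-CHO calcium-flux assay, antagonist mode. Cells were seeded 18 h, dye-loaded 1 h at 37 C and given compound for 5 min at RT, then acetylcholine was added at 50nM. FDSS fluorescence was read 3 min; 15 concentrations, three runs.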

[15] = target: Muscarinic acetylcholine receptor M1 (Homo sapiens) (UniProt P11229); test: Cholinergic receptor muscarinic 1 (CHRM1) small molecule agonists, cell-based qHTS assay (AID 1963589); further: nearly all actives have a fitted effect of over 35% in size
Outline: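 Agonist-mode qHTS in CHO cells stably carrying human muscarinic M1. Intracellular calcium is tracked by fluorescence every second after compound transfer; each compound runs at 15 concentrations in three independent runs.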

[16] = cAMP Responsive Elements (CRE) small molecule agonists, cell-based qHTS assay (AID 1963590)
Outline: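 Agonist mode qHTS in CRE-bla HEK 293T cells: compounds dosed from DMSO for 3 h at 37 C/5% CO2, followed by LiveBLAzer B/G FRET substrate for 2 h at room temperature.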

[17] = cAMP Responsive Elements (CRE) small molecule antagonists, cell-based qHTS assay (AID 1963591; active means well fitted inhibition curve with a large enough effect in the signal ratio in the repeat runs, not every such curve was filed as active; the % refers to the signal ratio)
Outline: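 Antagonist mode: test compounds are co-incubated with the adenylyl cyclase activator NKH477 (0.25 uM final) on CRE-bla HEK293T cells for 3 h at 37 °C, followed by LiveBLAzer substrate loading.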

[18] = target: Beta-2 adrenergic receptor (Homo sapiens) (UniProt P07550); test: Adrenergic beta2 receptor (ADRB2) small molecule antagonists, cell-based qHTS assay (AID 1963592); further: series mostly up to about 92 µM; nearly all actives have a fitted effect of over 50% in size
Chain of Beta-2 adrenergic receptor (Homo sapiens) (P07550 whole entry, looked up): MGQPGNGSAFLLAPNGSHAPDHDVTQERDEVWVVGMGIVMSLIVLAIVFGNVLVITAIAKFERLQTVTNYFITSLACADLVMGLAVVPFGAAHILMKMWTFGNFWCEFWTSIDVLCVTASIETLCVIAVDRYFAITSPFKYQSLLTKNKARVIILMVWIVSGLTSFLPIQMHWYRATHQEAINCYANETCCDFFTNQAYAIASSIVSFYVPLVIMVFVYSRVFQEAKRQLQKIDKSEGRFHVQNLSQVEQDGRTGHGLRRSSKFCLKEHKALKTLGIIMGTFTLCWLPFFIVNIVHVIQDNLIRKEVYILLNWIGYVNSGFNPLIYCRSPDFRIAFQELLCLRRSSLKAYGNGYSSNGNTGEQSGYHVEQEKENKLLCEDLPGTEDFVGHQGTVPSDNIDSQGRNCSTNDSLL
Outline: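 Cells (CHO, stable ADRB2 overexpression) incubated 18-20hr at 37C; compounds added from DMSO; agonist mix (1nM isoproterenol, 100uM IBMX, 25uM Ro-20-1724) added; 0.5hr RT; d2-cAMP and anti-cAMP-cryptate added; 1hr RT; 665/615 nm read.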

[19] = target: D(2) dopamine receptor (Homo sapiens) (UniProt P14416); test: Dopamine D2 receptor (DRD2) small molecule agonists, cell-based qHTS assay (AID 1963594); further: nearly all actives have a fitted effect of over 35% in size
Chain of D(2) dopamine receptor (Homo sapiens) (P14416 whole entry, looked up): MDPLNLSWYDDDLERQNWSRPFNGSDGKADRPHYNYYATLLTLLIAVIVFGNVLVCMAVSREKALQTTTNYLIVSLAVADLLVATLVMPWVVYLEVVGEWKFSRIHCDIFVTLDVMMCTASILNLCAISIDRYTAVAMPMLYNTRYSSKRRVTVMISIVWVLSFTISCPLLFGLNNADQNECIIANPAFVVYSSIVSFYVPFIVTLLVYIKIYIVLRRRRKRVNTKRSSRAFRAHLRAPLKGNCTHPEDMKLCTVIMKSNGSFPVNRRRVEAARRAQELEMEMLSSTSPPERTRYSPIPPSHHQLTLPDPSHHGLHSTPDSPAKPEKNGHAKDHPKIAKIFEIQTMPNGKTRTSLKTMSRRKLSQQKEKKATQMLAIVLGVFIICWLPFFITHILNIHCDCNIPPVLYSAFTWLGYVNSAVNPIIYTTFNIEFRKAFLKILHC
Outline: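 cAMP accumulation in DRD2-HEK293 cells measured by HTRF after 1 h detection; compounds added 10 min before NKH477 (200nM […]) forskolin-analogue stimulation, 30 min at room temperature, with Ro20-1724 present at 0.1 mM final.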

[20] = target: D(2) dopamine receptor (Homo sapiens) (UniProt P14416); test: Dopamine D2 receptor (DRD2) small molecule antagonists, cell-based qHTS assay (AID 1963595; active means well fitted inhibition curve with a large enough effect in the signal ratio in the repeat runs, with a control signal flat; the % refers to the signal ratio)
Outline: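 DRD2-HEK293; 0.1 mM Ro20-1724; cpd 10 min RT; NKH477 200 nM + quinpirole 12 nM, 30 min RT; HTRF cAMP (cAMP-d2/anti-cAMP cryptate), 665/620 nm ratio after 1 h.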

Measured: Potency

C[Si]1(C)N[Si](C)(C)N[Si](C)(C)N1
not listed: [20]
inactive: all other assays above

Cc1cccc([N+](=O)[O-])c1C(=O)O
inactive: all assays above

O=C(O)c1c(Cl)cccc1Cl
inactive: all assays above

Cc1cccc(C)n1
inactive: all assays above

OCC(CO)(CO)COCC(CO)(CO)CO
inactive: all assays above

CCC1CO1 (stereo not drawn)
not listed: [20]
inactive: all other assays above

CN(C(=O)C(Cl)Cl)c1ccc(OC(=O)c2ccco2)cc1
inactive: all assays above

Source: PubChem BioAssay (Tox21)
